From PubChem
A selection: hits, their analogues and other compounds. The true share with any hit is near 2.9%.
KLK7 zymogen act: activates the human kallikrein-7 zymogen; purified proKLK7, EDANS-DABCYL substrate fluorescence; 100% is mature enzyme control, 0% vehicle; P49862; activation, % at 7 µM; 370,000 compounds, 0.9% hits;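 active = activation above the mean of all tested compounds plus 3 SD, computed per campaign excluding outliers beyond control limits, cut at about 13% in these data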
ADAM17 inh: inhibits human ADAM17; AID 720648; recombinant ADAM17, EDANS/DABCYL FRET peptide cleavage; 370,000 compounds, 0.83% hits; inhibition, % at 6.95 µM;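 active = inhibition above the mean of compounds lying between control limits plus 3 SD, set per campaign, cut at about 8.5% in these data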
ADAM10 inh: inhibitors of human ADAM10; recombinant ADAM10, EDANS/DABCYL FRET peptide cleavage, 3 h; inhibition, % at 7 µM; O14672; 370,000 compounds, 0.62% hits;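 active = inhibition above a per-campaign cutoff equal to the mean of compounds falling between control-based bounds plus 3 SD, cut at about 20% in these data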
PLC-beta3 inh: inhibitors of human phospholipase C beta3. Purified PLC-beta3, fluorogenic substrate, fluorescence. inhibition, % at 12.2 µM. AID 720704. Q01970. 370,000 compounds, 0.18% hits; in the data active = inhibition above about 11%
Target sequence (Q01970 whole entry, looked up): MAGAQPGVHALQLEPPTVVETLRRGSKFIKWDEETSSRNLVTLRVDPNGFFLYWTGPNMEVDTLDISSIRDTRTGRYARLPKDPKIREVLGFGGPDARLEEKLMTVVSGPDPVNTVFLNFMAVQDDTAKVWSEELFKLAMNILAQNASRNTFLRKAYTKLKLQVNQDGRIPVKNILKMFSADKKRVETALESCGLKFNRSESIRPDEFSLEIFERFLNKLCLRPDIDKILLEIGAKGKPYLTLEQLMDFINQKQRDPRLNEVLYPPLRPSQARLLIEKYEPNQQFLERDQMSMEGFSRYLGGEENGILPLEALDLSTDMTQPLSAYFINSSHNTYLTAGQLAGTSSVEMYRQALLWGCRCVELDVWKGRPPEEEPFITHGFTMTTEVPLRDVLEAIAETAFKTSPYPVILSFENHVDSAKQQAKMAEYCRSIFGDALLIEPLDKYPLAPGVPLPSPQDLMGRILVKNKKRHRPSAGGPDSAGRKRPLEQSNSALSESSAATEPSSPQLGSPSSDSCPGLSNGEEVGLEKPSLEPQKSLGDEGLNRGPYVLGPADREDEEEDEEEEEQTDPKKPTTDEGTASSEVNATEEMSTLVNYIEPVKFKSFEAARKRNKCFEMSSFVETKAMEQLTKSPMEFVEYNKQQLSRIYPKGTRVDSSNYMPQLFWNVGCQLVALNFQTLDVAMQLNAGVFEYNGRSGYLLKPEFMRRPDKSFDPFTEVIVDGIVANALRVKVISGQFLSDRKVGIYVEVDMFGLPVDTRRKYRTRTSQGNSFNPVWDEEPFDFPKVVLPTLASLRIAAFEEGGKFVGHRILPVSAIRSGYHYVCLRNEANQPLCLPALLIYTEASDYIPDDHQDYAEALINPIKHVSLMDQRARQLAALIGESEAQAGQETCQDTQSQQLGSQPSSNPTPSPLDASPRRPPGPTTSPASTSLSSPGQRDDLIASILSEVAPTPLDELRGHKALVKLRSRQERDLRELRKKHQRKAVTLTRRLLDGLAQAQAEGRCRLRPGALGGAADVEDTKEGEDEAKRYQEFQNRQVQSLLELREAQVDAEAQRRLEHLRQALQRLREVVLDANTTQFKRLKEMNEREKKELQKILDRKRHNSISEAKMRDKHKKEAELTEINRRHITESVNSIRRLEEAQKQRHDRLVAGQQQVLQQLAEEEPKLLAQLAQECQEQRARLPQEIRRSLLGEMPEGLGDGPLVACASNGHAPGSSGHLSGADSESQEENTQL
PLC-gamma1 inh: PLC-gamma1 (human) inhibition, primary screen | P19174 | purified PLC-gamma1, fluorogenic substrate, fluorescence | inhibition, % at 12.2 µM | 370,000 compounds, 0.84% hits; in the data active = inhibition above about 9.5%
ADAM10 confirm: human ADAM10 inhibition, confirmation; AID 743208; inhibition, % at 6.95 µM; shares compounds with ADAM10 inh; 2,100 compounds, 1% hits; ADAM10 QFRET peptide cleavage, EDANS fluorescence;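 active = inhibition above about 20% chosen separately for each screening run, limit read from the data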
ADAM17 ctr: counter-screen for ADAM10 exosite inhibitors: inhibitors of human ADAM17 | shares compounds with ADAM10 inh | ADAM17 QFRET peptide cleavage, EDANS fluorescence | inhibition, % at 6.95 µM | 2,100 compounds, 0.5% hits;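 active = mean triplicate inhibition above the solvent-only control wells' mean plus 3 SD, cut at about 12% in these data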
Of the large screens only hits and unclear results are named; the others gave an inactive call (follow-up assays come after a bar, where shown).

CC(C)CN1C(=O)[C@@]2(CC(=O)N(C)C2c2ccccc2)c2cc(-n3cc(-c4ccccc4)nn3)ccc21 (stereo not given in full)	none
COc1ccc2c(c1)N[C@@](CCN1C(=O)c3ccccc3C1=O)(c1[nH]c3ccccc3c1CCN1C(=O)c3ccccc3C1=O)C2=O	none (no result: KLK7 zymogen act)
Oc1ccc(Cl)cc1Sc1cc(Cl)ccc1O	ADAM10 inh 25 | ADAM10 confirm inactive | ADAM17 ctr inactive
COc1ccc(-c2n[nH]c(C(F)(F)F)c2-c2cc3ccccc3o2)c(O)c1	ADAM10 inh 22 | ADAM10 confirm 21 | ADAM17 ctr inactive
CCOc1ccc(CC(=O)NNC(=S)Nc2ccccc2)cc1Br	ADAM10 inh 20 | ADAM10 confirm inactive | ADAM17 ctr inactive
COC(=O)[C@]12C[C@H](CC(=O)NCCc3ccccc3OC)C(=O)N(Cc3ccccc3)C1=C[C@H](C1CCCC1)O[C@@H]2C	none
Cc1ccc(C)c(OCc2cc(C(=O)N(C)Cc3ccccn3)no2)c1	none
O=C1/C(=C\c2cccs2)N=C(c2cccs2)N1Nc1ccccc1	none
O=C(c1ccc(F)cc1)N1CCN(C2CCCCC2)CC1	none
COc1ccc(C(C)c2cn(C)c3ccccc23)cc1 (stereo not given)	none
COc1cc(C2c3c(-c4cc(Cl)c(C)cc4O)n[nH]c3C(=O)N2Cc2cccnc2)ccc1O (stereo not given)	ADAM10 inh 21.4 | ADAM10 confirm inactive | ADAM17 ctr inactive
COc1ccccc1N1CCN(C(c2cccs2)C(C)NC(=O)c2ccco2)CC1 (stereo not given)	none
CSc1ccc(S(=O)(=O)NCc2ccc(Cl)cc2Cl)cc1	ADAM10 inh 20.4 | ADAM10 confirm inactive | ADAM17 ctr inactive
CC(C)[C@H]1Cn2nnc(-c3ccccc3)c2Cn2c3ccccc3c(=O)n21	none
COc1ccc(NS(=O)(=O)c2cccc(NC(=O)C3=NN(c4ccccc4)C(=O)CC3)c2)cc1	none
COc1ccc(C(C)(O)c2nc(-c3cccc(F)c3)cs2)cc1 (stereo not given)	ADAM10 inh 22 | ADAM10 confirm inactive | ADAM17 ctr inactive
CSCCC(NS(=O)(=O)c1ccccc1F)C(=O)NC(C)c1ccccc1 (stereo not given)	none
O=C(N/N=C/c1cn(-c2cccs2)nc1-c1ccccc1)c1ccccc1Cl	ADAM10 inh 20 | ADAM10 confirm inactive | ADAM17 ctr inactive
O=C(NCc1cc(C(F)(F)F)cc(C(F)(F)F)c1)C1CC(c2c(Cl)cccc2Cl)=NO1 (stereo not given)	none
O=C(NCCNc1ccc([N+](=O)[O-])cc1C(F)(F)F)c1cccc(F)c1	ADAM10 inh 20 | ADAM10 confirm inactive | ADAM17 ctr inactive
CS(=O)(=O)N1c2ccccc2C[C@H]1Cc1cc2ccccc2o1	none (no result: KLK7 zymogen act)
CC(C)CSc1nnc(-c2ccco2)n1C	none
Cc1ccc(NC(=O)CNc2ccc(Cl)c(Cl)c2)cc1S(=O)(=O)N(C)C	ADAM10 inh 23 | ADAM10 confirm inactive | ADAM17 ctr inactive
Cc1cc(C(=O)NCc2ccccc2Cl)n(-c2ccccc2)n1	none
COc1ccc(-c2cn[nH]c2-c2ccc(OCc3ccccc3)cc2O)cc1	ADAM10 inh 20 | ADAM10 confirm inactive | ADAM17 ctr inactive
Cc1nc(-c2ccccc2)nc2sc(C(=O)c3ccc(F)cc3)c(N)c12	none
CCOc1cc(S(=O)(=O)Nc2ccccc2CC)ccc1Cl	none
CC(C)(C)OC(=O)NCc1ccc(CNC(=O)c2nc[nH]c2C(=O)NCc2ccccc2)cc1	ADAM10 inh 21 | ADAM10 confirm inactive | ADAM17 ctr inactive
O=C(C1CCC(=O)N(C2CCCC2)C1)N1CCN(Cc2cccc(Cl)c2)CC1 (stereo not given)	none
COC(=O)CCCc1nc2ccccc2s1	none
Fc1ccccc1-c1n[nH]c(=S)n1N=Cc1ccc(OCc2ccccc2)cc1	ADAM10 inh 25 | ADAM10 confirm inactive | ADAM17 ctr inactive
CC(=O)Nc1ccc2c(c1)nc1n2CCOC1	ADAM10 inh 83.8 | ADAM10 confirm inactive | ADAM17 ctr inactive
Nn1cnnc1N/N=C/c1ccccc1C(F)(F)F	none
O=C(CCC(=O)Nc1ccccc1Cl)NNC(=S)Nc1ccccc1C(F)(F)F	ADAM10 inh 28 | ADAM10 confirm inactive | ADAM17 ctr inactive
CCN(c1ccc(NC(=O)COC(=O)CCc2cc(OC)c(OC)c(OC)c2)cc1)C(C)C	ADAM10 inh 21 | ADAM10 confirm inactive | ADAM17 ctr inactive
COC(=O)c1ccc2nc(-c3ccc(F)cc3)c(Cc3ccccc3C(F)(F)F)n2c1	none
COc1cccc(C(C)(O)c2nc(-c3ccc(C)c(C)c3)cs2)c1 (stereo not given)	ADAM10 inh 21 | ADAM10 confirm inactive | ADAM17 ctr inactive
S=c1[nH]nc(COc2ccccc2)n1/N=C/C(Cl)=C/c1ccccc1	ADAM10 inh 20 | ADAM10 confirm inactive | ADAM17 ctr inactive
CN(C)c1ccc(C(=O)NC2CCCCN(Cc3ccc(Cl)cc3)C2=O)cc1 (stereo not given)	none
COC(=O)c1cccc(NC(=S)Nc2cc(Cl)ccc2OC)c1	none
CCN(c1ccccc1)S(=O)(=O)c1ccc(N2CCN(c3ccc(O)cc3)CC2)nc1	ADAM10 inh 25 | ADAM10 confirm inactive | ADAM17 ctr inactive
COC(=O)c1ccc(CSc2nc3ccccc3c(=O)n2-c2ccccc2)o1	ADAM10 inh 20 | ADAM10 confirm inactive | ADAM17 ctr inactive
CCCCN(CC)Cc1c(O)ccc2c(-c3ccccc3)cc(=O)oc12	none
O=c1[nH]c(C2CCN(S(=O)(=O)c3ccc(F)cc3)CC2)nc2c1nnn2Cc1ccc2c(c1)OCCO2	ADAM10 inh 23 | ADAM10 confirm inactive | ADAM17 ctr inactive
CC(C)CCNC(=O)C(c1ccc(O)cc1)N(Cc1cccs1)C(=O)C1COc2ccccc2O1 (stereo not given)	ADAM10 inh 22 | ADAM10 confirm inactive | ADAM17 ctr inactive
